Tau fibril FP: qHTS for Inhibitors of Tau Fibril Formation, Fluorescence Polarization | 280,000 tested, 0.39% active | AID 1468, 2008 | K18 P301L tau heparin fibrillization, Alexa594 FP, 6 h | Microtubule-associated protein tau (Homo sapiens), P10636 | Potency, µM (doses to about 57.7 µM), most hits filed as inhibitors; further: nearly all actives have a fitted effect of over 55% in size
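Steps: dispense K18 P301L tau (15 uM plus 0.24 uM Alexa 594 tracer, final) in pH 7 sodium acetate; add compound; add heparin (20 uM final); incubate 6 hr, 37 C; add ThT (30 uM final); after 1 hr ambient, read FP.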
Tau fluor counter: Counterscreen qHTS for Inhibitors of Tau Fibril Formation, Fluorescence Polarization; Potency, µM (highest dose often 57.7 µM); tau K18 P301L Alexa594 fluorescence, heparin fibrillization; 280,000 tested, 0.93% active; further: nearly all actives have a fitted effect of over 55% in size
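Human tau K18 P301L (15 uM unlabeled, 0.24 uM Alexa 594-labeled) in 100 mM sodium acetate pH 7 with 20 uM heparin, 6 hr at 37 C. ThT 30 uM added, 1 hr ambient; Alexa 594 FP and total fluorescence read at 555/632 nm.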
Coupling enz: qHTS Assay for Inhibitors of Fructose-1,6-bisphosphate Aldolase from Giardia Lamblia: Coupling assay counterscreen; 290,000 tested, 0.67% active; activity change, negative = inhibition, % at 58.2 µM, hits read low; coupling enzyme system counterscreen, AmpLite Red fluorescence; in the data active means activity change below about -30%
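Activity here indicates interference with the coupling reaction, not aldolase inhibition. Compounds at 57.5 uM final met coupling enzymes for 10 min at RT; substrate and AmpLite Red detection followed, with a 525/598 nm fluorescence read after 20 min.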
USP1 inh: Inhibitors of USP1/UAF1: Primary Screen; Ubiquitin carboxyl-terminal hydrolase 1 (Homo sapiens), O94782; recombinant USP1/UAF1, Ub-Rhodamine cleavage fluorescence; Potency, µM (highest dose often 57.1 µM), usual class: inhibitors; 390,000 tested, 0.23% active; AID 743255, 2014; further: nearly all actives have a fitted effect of over 60% in size
Target sequence (O94782 whole entry, looked up): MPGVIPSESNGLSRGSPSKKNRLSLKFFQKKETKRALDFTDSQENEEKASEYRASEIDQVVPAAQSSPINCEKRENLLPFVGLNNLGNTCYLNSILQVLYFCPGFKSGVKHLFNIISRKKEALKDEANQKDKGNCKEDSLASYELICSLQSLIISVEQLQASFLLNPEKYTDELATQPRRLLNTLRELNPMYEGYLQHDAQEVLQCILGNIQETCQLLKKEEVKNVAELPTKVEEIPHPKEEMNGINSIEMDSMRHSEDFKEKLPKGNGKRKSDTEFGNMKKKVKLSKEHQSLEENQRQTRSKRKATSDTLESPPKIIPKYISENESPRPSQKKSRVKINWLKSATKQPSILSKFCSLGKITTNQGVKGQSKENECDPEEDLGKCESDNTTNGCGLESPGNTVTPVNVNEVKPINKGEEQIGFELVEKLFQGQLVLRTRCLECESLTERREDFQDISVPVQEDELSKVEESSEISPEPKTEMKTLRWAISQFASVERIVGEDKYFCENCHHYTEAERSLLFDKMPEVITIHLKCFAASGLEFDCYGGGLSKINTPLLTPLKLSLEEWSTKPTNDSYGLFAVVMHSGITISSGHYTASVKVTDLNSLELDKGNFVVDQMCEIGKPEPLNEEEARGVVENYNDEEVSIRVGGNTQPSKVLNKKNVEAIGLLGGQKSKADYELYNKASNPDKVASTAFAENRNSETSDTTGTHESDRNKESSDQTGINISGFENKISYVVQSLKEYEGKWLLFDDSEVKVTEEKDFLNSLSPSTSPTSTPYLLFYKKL
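USP1/UAF1 complex (1 nM) preincubated 15 min at room temperature with compound, then Ub-Rho substrate (150 nM final) added. Kinetic fluorescence at 480/540 nm over 6 reads at 60 s intervals; 50 mM HEPES pH 7.8, 0.5 mM EDTA, 0.1 mg/ml BSA, 1 mM TCEP, 0.01% Tween-20.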
Tau fibril ThT: qHTS for Inhibitors of Tau Fibril Formation, Thioflavin T Binding. Microtubule-associated protein tau (Homo sapiens), P10636. recombinant tau K18 P301L, heparin-induced fibrillization, ThT fluorescence. Potency, µM (highest dose often 57.4 µM), usual class: inhibitors. 270,000 tested, 2.1% active; further: nearly all actives have a fitted effect of over 55% in size
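Using a mix of unlabeled (15 uM) and Alexa 594-labeled (0.24 uM) tau K18 P301L, heparin-triggered fibrillization over 6 hr at 37 C was scored by ThT fluorescence.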
Large screens that a line does not name were inactive; [ ] = remark or other dose. Shown are actives, neighbours in structure and some others; about 2.3% of the full set was active somewhere. Unless noted, the call rests on the fitted dose curve; in most records, active means well fitted curve in the direction sought with a large enough effect; inconclusive means small, poorly fitted or top-dose-only effect, or another doubt; inactive means no such curve, though single readings can be large; an effect the other way counts as inactive or inconclusive.

O=C(O)c1ccccc1NS(=O)(=O)c1ccc(NNC(=S)Nc2ccc(OC(F)F)cc2)c([N+](=O)[O-])c1	Tau fibril FP 25.1µM, Tau fluor counter 10µM[quencher], USP1 inh inconclusive, Tau fibril ThT 7.08µM
O=C(CSc1ncc(-c2ccccc2)[nH]1)Nc1ccccc1F	Tau fluor counter inconclusive
CCCOc1ccc(OC(=O)c2cn(-c3ccc(OC)cc3)c(=O)c3ccccc23)cc1	none (no result: Coupling enz)
Cc1cc2nc(-c3ccc(Br)cc3)cc(C(F)(F)F)n2n1	none (no result: Coupling enz)
Nc1nonc1C(=O)N/N=C/c1ccc(-c2ccc(Cl)c(C(=O)O)c2)o1	Tau fibril ThT inconclusive
CCC(=O)N1CCc2cc(S(=O)(=O)NCCC(=O)Nc3cccc(SC)c3)ccc21	none (no result: Coupling enz)
N#Cc1ccc(CS(=O)(=O)c2nnnn2C2CCCCC2)cc1	none (no result: USP1 inh)
COc1ccc(C(=O)c2cn(Cc3cccc(C)c3)c3cc4c(cc3c2=O)OCO4)cc1	none (no result: Coupling enz)
O=C1CC(c2nc(-c3cccc(Cl)c3)no2)CN1c1ccc2c(c1)OCCO2 (stereo not drawn)	Tau fibril ThT inconclusive (no result: Coupling enz)
CCOc1cc(/C=N\NC(=O)Cc2ccccc2)ccc1OCC(=O)Nc1ccc(C)c(C)c1	none
O=C(CSc1ccc2nc(-c3ccccc3)cn2n1)Nc1cccc(F)c1	Tau fibril FP inconclusive, Tau fluor counter inconclusive (no result: Coupling enz)
COc1ccccc1N1CCN(/N=C/C=C/c2ccccc2[N+](=O)[O-])CC1	Tau fluor counter inconclusive, Tau fibril ThT 14.1µM
COc1ccc(-c2cc(C(=O)Nc3cccc(O)c3)on2)cc1OC	Tau fluor counter inconclusive, Tau fibril ThT inconclusive (no result: Coupling enz)
C(=N\Nc1nc2ccccc2s1)/c1ccccn1	Tau fibril ThT inconclusive
COc1ccc2[nH]cc(S(=O)(=O)c3ccc(C)c(C)c3)c(=O)c2c1	none (no result: Coupling enz)
CCN1/C(=C/C=C/C=C/c2sc3ccccc3[n+]2CC)Sc2ccccc21	Tau fibril FP 18µM, Tau fluor counter 16µM[quencher], Tau fibril ThT 4µM (no result: USP1 inh)
Cc1nc2ccc(Br)cn2c1C(=O)N/N=C\c1ccc(C(C)C)cc1	none (no result: Tau fibril FP, Tau fluor counter, Tau fibril ThT)
CCOCCCNS(=O)(=O)c1ccc2c(c1)OCCO2	Tau fluor counter 16µM[quencher], Tau fibril ThT 16µM
COc1ccc(Nc2ncc(C(=O)N3CCN(c4ccc(OC)cc4)CC3)c3ccccc23)cc1	Tau fibril FP inconclusive, Tau fluor counter 14µM[quencher], Tau fibril ThT inconclusive (no result: Coupling enz)
S=C(c1ccc(-c2cccc(Cl)c2)o1)N1CCCCC1	Tau fibril ThT inconclusive
CC(C)CCCCCCNC(=S)Nc1ccc(S(=O)(=O)N2CCOCC2)cc1	Tau fibril FP 25µM, Tau fluor counter inconclusive
O=C(O)c1cc(O)c2c(c1)[C@H]([C@H]1c3cc(C(=O)O)cc(O)c3C(=O)c3c(O[C@@H]4OC(CO)C(O)C(O)C4O)cccc31)c1cccc(O[C@@H]3OC(CO)C(O)C(O)C3O)c1C2=O (stereo partly drawn)	Tau fibril FP inconclusive, Tau fluor counter inconclusive, Coupling enz -39, Tau fibril ThT 22µM (no result: USP1 inh)
COc1cc(/C=N/Nc2nc3ccccc3[nH]2)cc(OC)c1O	Tau fibril FP inconclusive, Tau fluor counter 16µM[quencher], Tau fibril ThT 11µM
O=C(CSc1nc(-c2ccccc2)c(-c2ccccc2)[nH]1)Nc1ccc2c(c1)OCO2	Tau fluor counter inconclusive
O=C(N/N=C\c1ccc(-c2ccc([N+](=O)[O-])cc2)o1)c1ccc2c(c1)OCO2	Tau fluor counter inconclusive, Tau fibril ThT 0.89µM
